Compounds with a hit are over-represented: about 5.7% of the library has one in this group of screens.
MPTP block = blocks calcium-induced mitochondrial swelling | isolated mouse mitochondria, Ca2+ swelling absorbance, 30 min | inhibition, % at 10 µM | actives 1.4% (n = 360,000);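 active = inhibition of 50% or more, scaled per plate between neutral and stimulator controls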;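 also: 0% = DMSO wells given calcium and 100% = 1 mM EGTA wells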
FAS TE block = blocks the thioesterase domain of human fatty acid synthase; P49327; recombinant FAS-TE, OMFH fluorogenic substrate, fluorescence endpoint; inhibition, % at 15 µM; actives 0.67% (n = 360,000); AID 602261;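 active = compounds whose normalised, plate-corrected inhibition of enzyme fluorescence in the single-dose primary screen is 50% or more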;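 also: 0% = DMSO with enzyme and 100% = substrate without enzyme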
Target sequence (P49327 whole entry, looked up, the tested form may be a part): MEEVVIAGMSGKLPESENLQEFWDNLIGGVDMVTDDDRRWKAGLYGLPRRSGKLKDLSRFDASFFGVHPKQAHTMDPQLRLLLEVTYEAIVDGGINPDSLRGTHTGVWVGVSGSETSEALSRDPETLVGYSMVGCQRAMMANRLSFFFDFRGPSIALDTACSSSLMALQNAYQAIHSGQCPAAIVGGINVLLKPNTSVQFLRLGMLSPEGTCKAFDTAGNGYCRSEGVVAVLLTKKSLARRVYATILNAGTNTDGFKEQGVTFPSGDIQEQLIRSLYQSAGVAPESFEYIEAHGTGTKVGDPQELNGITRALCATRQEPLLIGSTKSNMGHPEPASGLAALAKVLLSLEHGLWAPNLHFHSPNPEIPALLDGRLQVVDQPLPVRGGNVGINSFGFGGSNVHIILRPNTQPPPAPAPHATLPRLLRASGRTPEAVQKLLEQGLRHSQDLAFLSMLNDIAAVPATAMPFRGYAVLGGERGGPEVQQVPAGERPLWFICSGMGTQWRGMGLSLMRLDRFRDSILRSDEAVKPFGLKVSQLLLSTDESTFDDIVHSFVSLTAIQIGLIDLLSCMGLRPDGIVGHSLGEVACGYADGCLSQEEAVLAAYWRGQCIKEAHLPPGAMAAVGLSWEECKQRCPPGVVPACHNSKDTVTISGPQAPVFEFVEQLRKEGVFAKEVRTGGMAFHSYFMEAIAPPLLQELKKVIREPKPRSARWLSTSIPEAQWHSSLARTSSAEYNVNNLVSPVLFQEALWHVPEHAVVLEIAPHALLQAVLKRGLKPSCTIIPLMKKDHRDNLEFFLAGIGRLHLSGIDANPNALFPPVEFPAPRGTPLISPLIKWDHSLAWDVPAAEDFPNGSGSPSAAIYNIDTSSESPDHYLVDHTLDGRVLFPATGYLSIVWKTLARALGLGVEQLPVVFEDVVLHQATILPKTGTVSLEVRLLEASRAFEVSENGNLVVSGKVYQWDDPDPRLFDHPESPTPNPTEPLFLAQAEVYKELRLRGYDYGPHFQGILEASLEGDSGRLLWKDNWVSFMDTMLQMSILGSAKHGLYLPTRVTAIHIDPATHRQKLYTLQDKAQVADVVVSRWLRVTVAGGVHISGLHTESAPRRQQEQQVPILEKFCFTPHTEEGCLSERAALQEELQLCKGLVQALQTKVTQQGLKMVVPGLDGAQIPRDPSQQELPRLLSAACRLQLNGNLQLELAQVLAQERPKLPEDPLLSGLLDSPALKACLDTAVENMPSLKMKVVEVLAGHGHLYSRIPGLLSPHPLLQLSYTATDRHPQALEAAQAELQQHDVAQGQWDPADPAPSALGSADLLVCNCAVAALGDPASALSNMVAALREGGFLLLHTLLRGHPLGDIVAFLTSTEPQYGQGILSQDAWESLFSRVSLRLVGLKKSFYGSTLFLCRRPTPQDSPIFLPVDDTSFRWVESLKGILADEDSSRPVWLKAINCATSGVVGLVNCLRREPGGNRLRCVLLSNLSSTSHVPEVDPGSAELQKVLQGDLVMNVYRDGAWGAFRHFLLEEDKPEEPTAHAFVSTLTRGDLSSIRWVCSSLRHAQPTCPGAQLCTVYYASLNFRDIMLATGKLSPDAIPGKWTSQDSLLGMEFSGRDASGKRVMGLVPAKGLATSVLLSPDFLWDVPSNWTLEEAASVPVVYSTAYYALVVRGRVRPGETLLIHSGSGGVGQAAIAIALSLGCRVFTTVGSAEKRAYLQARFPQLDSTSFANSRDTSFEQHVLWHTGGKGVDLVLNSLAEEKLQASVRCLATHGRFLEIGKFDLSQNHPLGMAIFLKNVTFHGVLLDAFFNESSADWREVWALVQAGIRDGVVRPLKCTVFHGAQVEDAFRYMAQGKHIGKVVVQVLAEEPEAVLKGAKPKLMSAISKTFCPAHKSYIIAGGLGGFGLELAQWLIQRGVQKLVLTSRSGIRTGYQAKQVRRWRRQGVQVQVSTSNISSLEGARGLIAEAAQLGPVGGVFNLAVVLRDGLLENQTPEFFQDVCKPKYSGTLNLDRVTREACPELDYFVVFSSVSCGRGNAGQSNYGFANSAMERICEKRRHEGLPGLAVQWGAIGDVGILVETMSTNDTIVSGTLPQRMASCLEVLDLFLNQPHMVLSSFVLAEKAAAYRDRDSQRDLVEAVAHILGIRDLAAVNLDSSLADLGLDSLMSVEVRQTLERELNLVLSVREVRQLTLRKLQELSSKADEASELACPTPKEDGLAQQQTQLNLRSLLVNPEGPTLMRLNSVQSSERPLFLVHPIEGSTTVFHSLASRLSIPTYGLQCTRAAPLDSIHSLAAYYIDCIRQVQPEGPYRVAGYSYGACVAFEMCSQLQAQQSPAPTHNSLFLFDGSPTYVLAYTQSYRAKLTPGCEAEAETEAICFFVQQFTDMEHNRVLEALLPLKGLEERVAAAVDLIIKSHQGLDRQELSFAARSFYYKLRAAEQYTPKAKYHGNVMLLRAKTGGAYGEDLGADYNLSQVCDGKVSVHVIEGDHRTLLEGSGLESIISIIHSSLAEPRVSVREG
GRIN3A LBD mod = NR3A (human) ligand-binding domain modulation; NR3A LBD differential scanning fluorimetry, Tm shift; 0% = protein alone, 100% = glycine-bound protein; actives 2.5% (n = 340,000); Tm shift relative to glycine control, % at 25 µM;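 active = melting temperature shift of at least 10% of the positive control shift, at one fixed dose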
Myeloid diff 2 = myeloid differentiation induction | ER-HoxA9 myeloid progenitors, lysozyme-GFP differentiation, flow cytometry | calls only at 10 µM | actives 1% (n = 360,000) | AID 624256;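 active = normalized GFP-positive differentiation at or above the plate's own cutoff, the solvent-only control mean plus 3 SD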;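 also: cells exposed to compound for four days before flow analysis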
rCAG RNA binder = molecules binding r(CAG) RNA repeats; inhibition, % at 3 µM; r(CAG) RNA repeat, TO-PRO-1 dye displacement fluorescence; actives 1.3% (n = 370,000);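 active = inhibition above the plate cutoff, the mean of all test compounds on that plate plus 3 SD, cut at about 35% in these data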;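 also: 0% = DMSO alone and 100% = 100 µM mitoxantrone as full dye displacement; higher means more dye released from RNA so lower well fluorescence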
Myeloid diff = myeloid differentiation induction. shares compounds with Myeloid diff 2. AID 651706. calls only. ER-HoxA9 myeloid progenitors, GFP/Mac1 double-positive flow. actives 2% (n = 2,300);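 active = share of green or green-and-red cells above 9 and 9% in run 1 or 4 and 3% in run 2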
GFP autofluor = counter-screen for myeloid differentiation promoters: compound fluorescence; shares compounds with Myeloid diff 2; ER-HoxA9 myeloid progenitors, no estrogen, GFP autofluorescence flow cytometry; vehicle wells 0%, positive control 100%; fluorescence response, % (test concentration not listed); actives 7.4% (n = 2,300);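 active = over 5% cells positive for green fluorescent reporter, or over 2% positive for both it and APC stain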;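 also: range taken on the double positive population between DMSO and positive control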
An asterisk follows results filed as active; i = inactive; / = not tested or not shown; + = active, no number.

SMILES	MPTP block	FAS TE block	GRIN3A LBD mod	Myeloid diff 2	rCAG RNA binder	Myeloid diff	GFP autofluor
CCCCc1c(-c2cccc(OC)c2)ncn1CCc1ccccc1OC	10	23	/	+	-1	i	0
COc1ccc(N2CCN(Cc3nc4c(c(=O)n(C)c(=O)n4C)n3Cc3cccc(C)c3)CC2)cc1	0	27	0	i	0	i	0
CC[C@H](C)NC(=O)c1ccc(Cn2c(=S)[nH]c3c([nH]c4ccc(OC)cc43)c2=O)cc1	5	-7	7	i	13	/	/
COc1cc(CNc2ccc(CNc3ncn[nH]3)cc2)cc(Cl)c1OCc1ccccc1	0	-13	-1	i	2	/	/
COc1ccc(NC(=O)c2cccnc2)c(OC)c1	0	-2	1	+	-2	i	0
COc1cccc(-c2csc(N3CCN(CC(=O)NNC(=O)c4ccc(Cl)cc4)CC3)n2)c1	0	-7	/	i	4	i	0
O=C(OCc1cn(Cc2ccc(F)cc2F)nn1)N1CCOCC1	/	/	/	/	3	/	/
Cc1ccc(NC(=O)CCC(=O)N/N=C/c2ccccc2O)cc1	0	4	-3	i	-1	/	/
COc1ccc(/C=C2\SC(=O)N(CCC(=O)Nc3ccccc3)C2=O)cc1OC	0	-2	2	i	2	/	/
COc1cccc(N=C(N)N=C(N)N)c1	-2	2	1	+	2	i	0
CCCCC[C@@H]1C=C(C(=O)O)[C@H](c2ccc(CC)cc2)N1S(=O)(=O)c1ccc(C)cc1	2	6	-3	i	8	/	/
Oc1ccccc1-c1nnc(-c2ccc(C(F)(F)F)cc2)o1	-1	-3	1	i	3	/	/
COc1ccccc1C(=O)NC1CCCCN(Cc2cccc(C(F)(F)F)c2)C1=O (centres undefined)	/	/	/	/	-2	/	/
O=C(O)c1cccc(Nc2nc3ccccc3nc2NS(=O)(=O)c2ccc(F)cc2)c1	1	-4	1	i	33	/	/
O=C(C[n+]1cccc2ccccc21)c1ccc(Br)cc1	-1	-4	0	+	4	i	1
O=C(N/N=C/c1cccc([N+](=O)[O-])c1)c1cc(-c2ccccc2)nc2ccccc12	23	-9	4	i	-2	/	/
Cc1cc(NC(=O)CSc2nc(-c3ccccc3)nc3c2c(=O)n(C)c(=O)n3C)no1	0	-6	-2	i	2	/	/
CN1c2ccccc2C(C)(C)C12C=Cc1cc(O)ccc1O2 (centres undefined)	4	0	-3	+	13	i	53*
CC(C)CNc1ncnc2c1ncn2[C@H]1CN(Cc2ccc(-c3ccccc3)cc2)C[C@@H](CO)O1	2	5	/	i	6	/	/
O=C(CCc1nc2ccccc2c(=O)[nH]1)N1CCN(c2ccc(F)cc2)CC1	-1	-9	1	i	1	/	/
CCCCN(C)C1=Nc2cccc3cccc1c23	2	-10	-2	+	2	i	0
O=C(OCc1nc2ccsc2c(=O)[nH]1)c1ccco1	0	-5	0	i	0	/	/
CC(C)(C)c1ccc(C(=O)N2CCC2(C)C(=O)NS(=O)(=O)c2ccccc2Cl)cc1 (centres undefined)	0	-8	/	i	30	/	/
Cc1c(NS(=O)(=O)c2ccc(Br)cc2)c(=O)n(-c2ccccc2)n1C	0	0	-3	i	-3	/	/
Cc1ccc(-c2cc(C(=O)NN=Cc3cccc4ccccc34)[nH]n2)cc1C	/	/	/	/	20	/	/
SMILES	MPTP block	FAS TE block	GRIN3A LBD mod	Myeloid diff 2	rCAG RNA binder	Myeloid diff	GFP autofluor
O=C(NCc1nnnn1-c1ccc(F)cc1)c1ccc([N+](=O)[O-])o1	-1	-6	/	+	4	i	4
CC(=O)Nc1ccc(N=NN2CCOCC2)cc1	-2	-2	-2	i	0	i	0
O=S(=O)(NCCc1ccncc1)c1ccc(S(=O)(=O)N2CCCCCC2)cc1	0	0	-1	i	3	/	/
COCCNc1nc(NCc2cccc(OC)c2)c2sc(-c3ccccc3)cc2n1	5	0	/	+	4	i	0
CN1C2CCC1/C(=C\c1ccccc1F)C(=O)/C2=C/c1ccccc1F	-2	-16	0	i	-3	i	0
CCN(CC)CCN1C(=O)C(O)=C(C(=O)c2cc3cccc(OC)c3o2)C1c1ccc(F)cc1 (centres undefined)	2	-6	0	i	1	/	/
C[C@@H]1CN([C@@H](C)CO)C(=O)CCCn2nncc2CO[C@@H]1CN(C)S(=O)(=O)c1cn(C)cn1	0	-12	/	i	3	/	/
CCOC(=O)c1cnn(-c2cc(C)c3ccccc3n2)c1N	-2	1	4	+	6	i	1
Cc1cc(N2CCN(S(C)(=O)=O)C[C@@H]2C)ccc1N1CCN(Cc2ccccc2)[C@@H](C)C1	/	/	/	/	3	/	/
COc1cccc2sc(=NC(=O)CS(=O)(=O)c3ccc(Cl)cc3)n(C)c12	-1	23	/	+	4	i	0
CCOC(=O)Nc1ccc2c(COC(=O)CN(C)S(=O)(=O)c3ccc(C)cc3)cc(=O)oc2c1	1	-9	2	i	2	/	/
CCC(C)NC(=S)Nc1ccc2nc(N3CCN(CC)CC3)cc(C)c2c1 (centres undefined)	2	-13	-1	+	-9	i	0
COc1ccc2ccccc2c1CNC(=O)CC1C(=O)NCCN1CC(C)C (centres undefined)	1	-6	-1	+	-5	i	0
C=Cc1ccc(C(=O)N2CCC(n3nnc4ncccc43)CC2)cc1	/	/	/	/	-1	/	/
CCC(=O)N1CCc2cc(Br)c(S(=O)(=O)NC3CCN(Cc4ccccc4)CC3)cc21	/	/	/	/	2	/	/
COc1ccccc1CNc1nc(NCc2ccc(C(C)C)cc2)c2sccc2n1	49	10	/	i	4	i	0
CCC(=NCCc1c(C)[nH]c2ccc(OC(F)(F)F)cc12)C1=C(O)CC(c2ccccc2)CC1=O (centres undefined)	0	27	3	/	0	/	/
Cc1csc(NC(=O)/C=C/c2ccc3c(c2)OCO3)n1	0	-3	-4	i	6	/	/
COCC(=O)Nc1ccc2c(c1)OCC(=O)N2Cc1ccccc1F	0	-4	0	i	0	/	/
Cc1cc(C)c(NC(=O)COC(=O)c2cccc3c2C(=O)c2ccccc2C3=O)c(C)c1	1	8	-30	i	9	/	/
